Here are results for 9 compounds from PubChem BioAssay.

A short description of assay [1]: blockers of polyQ-driven CASP3 activation – cell-based (AID 1583). As to conditions: polyglutamine-induced caspase-3 activation, cell assay; stronger effect = higher value;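 tested at 10 µM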.
The nature of assay [2]: yeast 75Q aggregation reduction – 75Q-TubU reporter (AID 1593). As to conditions: Yeast 75Q polyglutamine aggregation reporter.
Assay [3] can be described thus: restoration of touch response, mutant HTT neurons – whole organism, C. elegans mechanosensory neurons, N-terminal huntingtin (AID 1599). As to conditions: C. elegans polyQ-huntingtin mechanosensory neurons, stronger effect = higher value.
The nature of assay [4]: blockers of cytochrome c efflux from mitochondria – biochemical, purified mitochondria (AID 1603).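 Also: mouse liver mitochondria challenged with calcium chloride; signal normalized to the plate average as 100%.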 As to conditions: stronger effect = lower value.
The nature of assay [5]: polyglutamine aggregate formation blockers (AID 1604). The conditions noted are these: polyglutamine-induced protein aggregation inhibition assay; stronger effect = higher value; tested at 2.5 µM.
Assay [6] is described as follows: glutamate transport activators, MN-1 cells, MN-1 cell line (AID 1612).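 Also: tested at 1 µM final; 0% = mean of DMSO vehicle wells on each plate; positive means more glutamate uptake than control and negative means less.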 The conditions noted are these: MN-1 motor neuron cells, stronger effect = higher value.
A short description of assay [7]: 75Q-TubH aggregate inhibition, S. cerevisiae, yeast (AID 1616). As to conditions: S. cerevisiae 75Q-TubH polyglutamine aggregation suppression; stronger effect = higher value.
A short description of assay [8]: compounds altering viability of human ES cells (AID 493140; call rule not given here;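 also: cells exposed to compounds for four days before counting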). As to conditions: human embryonic stem cell survival screen; stronger effect = higher value.
Assay [9] is described as follows: modulation of C. elegans fzo-1 (AID 1259413; call rule not given here;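 also: fzo-1 mutant C. elegans worms in liquid wells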). As to conditions: C. elegans fzo-1 modulator screen, mean read-out; stronger effect = higher value.
Assay [10] in a line: galactose survival enhancers in mitochondrial complex I cybrids – cell-based, galactose medium, ATP luminescence, primary screen (AID 1645843;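 active = z-score of at least 1.8 in each of two replicates, scored against plate mean and spread of sample wells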;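 also: positive z means more ATP and so rescue of galactose-driven cybrid death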). The conditions noted are these: complex I mutant cybrid cells, 72 h, stronger effect = higher value.
Another assay has as its system F380Y/beta1. Put plainly: BK channel mutant inhibitors and activators – cell-based, U2OS BacMam, thallium flux, beta subunits, selectivity assay, profiling panel (AID 1259406).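 Also: initial slope of Thallos dye fluorescence rise after thallium is added; log ratio against the mean of 0.3% DMSO vehicle wells on the same plate.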 The conditions noted are these: U2OS BacMam BK variants, at 30 µM.
The next assay deals with F380Y/beta2Delta. Described as above. The conditions noted are these: U2OS BacMam BK variants, at 30 µM.
A further assay concerns F380Y/beta4. The description is as above. As to conditions: U2OS BacMam BK variants, at 30 µM.
For assay [11], the target named is Calcium-activated potassium channel subunit alpha-1 (Homo sapiens) + Leucine-rich repeat-containing protein 26 (Homo sapiens) (UniProt Q12791+Q2I0M4). Described as above. As to conditions: U2OS BacMam BK variants, F380Y/Slo1WT/gamma1, at 30 µM.
Sequence of Calcium-activated potassium channel subunit alpha-1 (Homo sapiens) + Leucine-rich repeat-containing protein 26 (Homo sapiens) (Q2I0M4 whole entry, looked up, one chain of several): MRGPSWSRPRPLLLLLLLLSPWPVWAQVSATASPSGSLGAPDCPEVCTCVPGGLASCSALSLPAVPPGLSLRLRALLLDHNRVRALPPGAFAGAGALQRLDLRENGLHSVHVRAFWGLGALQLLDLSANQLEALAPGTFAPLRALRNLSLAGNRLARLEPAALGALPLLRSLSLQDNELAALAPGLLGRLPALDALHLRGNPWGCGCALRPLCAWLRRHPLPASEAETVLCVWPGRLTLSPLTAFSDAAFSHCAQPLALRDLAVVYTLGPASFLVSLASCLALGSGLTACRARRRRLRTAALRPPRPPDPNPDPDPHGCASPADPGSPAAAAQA
Another assay deals with R275C. The description is as above. As to conditions: U2OS BacMam BK variants, at 30 µM.
The subject of the next assay is R275C/beta1. The assay is described as above. As to conditions: U2OS BacMam BK variants, at 30 µM.
The subject of the next assay is R275C/beta2Delta. The assay is described as above. As to conditions: U2OS BacMam BK variants, at 30 µM.
For a further assay, the system named is R275C/beta4. The assay is described as above. As to conditions: U2OS BacMam BK variants, at 30 µM.
In the next assay the test system is R275C/Slo1WT/beta2. The description is as above. The conditions noted are these: U2OS BacMam BK variants, at 30 µM.
Assay [12] deals with Neuropilin-2 / VEGF-C interaction (human). As to the kind of experiment: small molecules blocking Neuropilin-2/VEGF-C interaction – biochemical, microplate binding format, z-score (AID 743281; call rule not given here). As to conditions: microplate NRP2/VEGF-C binding assay; stronger effect = lower value.

A word on the inhibition: it is how much of the control response was suppressed.

“And” between values parts separate entries of the source, which are not always exact repeats. Identical values can stand only once. For some of these results: Entries with a potency or affinity are not part of this list. The source made the active and inactive calls.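 The calls were made as follows, unless noted: active = thallium flux through the channel raised or lowered by more than 3 SD from vehicle-only wells, actives on both sides; inactive = the rest.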

`CC(C)(C)NCC(O)c1cc(O)cc(O)c1` (configuration not stated) yielded an inhibition in assay [1] of 10.1%. In [2], this compound showed a score of 1.33. Besides, in [3], the rescue above control is -7.82. The cytochrome c release ratio in [4] is 1.15. The inhibition of aggregation in [5] was found to be 47.9%. Also, the glutamate uptake change in [6] was found to be 22.8%. Besides, the aggregation suppression score in [7] worked out at 1.5. Moreover, in assay [8], the survival is 21.1 (inactive). In assay [9], the mean signal was 269 (inactive). Moreover, the z-score in assay [10] was 0.355 (inactive) and 1.03 (inactive). Besides, the log fold change Tl+ flux with F380Y/beta1 is -0.0587 (inactive); in the assay on F380Y/beta2Delta it was 0.0185 (inactive); with F380Y/beta4 it was -0.0336 (inactive); in [11] it was 0.00552 (inactive); in the assay on R275C, 0.00159 (inactive); with R275C/beta1 it was -0.00541 (inactive). For the same compound, the log fold change Tl+ flux in the assay on R275C/beta2Delta was -0.00466 (inactive); in the assay on R275C/beta4, 0.00501 (inactive); in the assay on R275C/Slo1WT/beta2 it was -0.0142 (inactive).

Turning to `Nc1nc(N)c2nc(-c3ccccc3)c(N)nc2n1`, in assay [1], the inhibition amounted to 13.8%. Besides, the score in assay [2] is 1.58. The compound also gave a rescue above control in assay [3] of 4.34. The cytochrome c release ratio in [4] is 0.47. In assay [5], this compound came in with an inhibition of aggregation of 52.6%. In addition, in assay [6], the glutamate uptake change worked out at 10.7%. Further, in [7], the aggregation suppression score was found to be 1.34. For the same compound, the survival in [8] was 18.2 (inactive). For the same compound, the mean signal in assay [9] is 245 (inactive). In addition, the z-score in assay [10] was -0.725 (inactive) and 0.27 (inactive). For the same compound, the log fold change Tl+ flux is -0.0403 (inactive) in the assay with F380Y/beta1; 0.0397 (inactive) with F380Y/beta2Delta; -0.00497 (inactive) in the assay on F380Y/beta4; 0.00721 (inactive) in assay [11]; -0.00764 (inactive) in the assay with R275C; -0.0258 (inactive) in the assay on R275C/beta1. For the same compound, the figures for the log fold change Tl+ flux in the assay on R275C/beta2Delta, in the assay on R275C/beta4 and in the assay with R275C/Slo1WT/beta2 were -0.000652 (inactive), -0.0731 (inactive) and 0.0101 (inactive), respectively.

Compound `c1ccc2c(CC3=NCCN3)cccc2c1` registered an inhibition in [1] of 16.4%. This compound also yielded a score in assay [2] of 1.41. In assay [3], the rescue above control is -1.7. In addition, the cytochrome c release ratio in [4] was 1.14. In addition, in assay [5], the inhibition of aggregation came out at 79.6%. For the same compound, the glutamate uptake change in assay [6] was -6.49%. Besides, in assay [7], the aggregation suppression score came to 1.49. Further, the survival in [8] was 12.7 (inactive). In [9], the mean signal is 245 (inactive). Further, the z-score in assay [10] is 0.47 (inactive) and 0.505 (inactive). For the same compound, the log fold change Tl+ flux in the assay on F380Y/beta1 was 0.0282 (inactive); with F380Y/beta2Delta, -0.014 (inactive); in the assay with F380Y/beta4, 0.0394 (inactive); in [11] it was 0.0291 (inactive); with R275C, -0.0401 (inactive); in the assay on R275C/beta1, -0.0378 (inactive). In addition, the log fold change Tl+ flux was 0.00508 (inactive) in the assay on R275C/beta2Delta, -0.0196 (inactive) in the assay on R275C/beta4 and -0.0172 (inactive) in the assay on R275C/Slo1WT/beta2.

Consider `C[C@H]1C[C@@H]2[C@H]([C@@H](O)C[C@@]3(C)[C@H]2CC[C@]3(O)C(=O)CO)[C@@]2(C)C=CC(=O)C=C12`, for which the survival in assay [8] was 11.9 (inactive). Further, in assay [9], the mean signal was 290 (inactive). Besides, the z-score in assay [10] is -0.075 (inactive) and 0.335 (inactive). For the same compound, the log fold change Tl+ flux with F380Y/beta1 was 0.0255 (inactive); in the assay with F380Y/beta2Delta, 0.00102 (inactive); in the assay on F380Y/beta4 it was -0.0167 (inactive); in assay [11], -0.0378 (inactive); with R275C, -0.0399 (inactive); with R275C/beta1, -0.0807 (inactive). The log fold change Tl+ flux in the assay with R275C/beta2Delta is 0.0437 (inactive); in the assay on R275C/beta4, -0.00754 (inactive); in the assay on R275C/Slo1WT/beta2, 0.0152 (inactive).

As to `CC(C)C1CCC(C(=O)N[C@H](Cc2ccccc2)C(=O)O)CC1` (some centres not stated), the values for the z-score in assay [12] and in [10] were -0.458 (inactive) and -0.11 (inactive), respectively. The mean signal in [9] was 221 (inactive). In addition, the log fold change Tl+ flux was 0.0965 (inactive) in the assay on F380Y/beta1; 0.0541 (inactive) in the assay on F380Y/beta2Delta; 0.075 (inactive) in the assay with F380Y/beta4; 0.0401 (inactive) in assay [11]; -0.00833 (inactive) in the assay with R275C; 0.0383 (inactive) in the assay on R275C/beta1. Further, the log fold change Tl+ flux was 0.0438 (inactive) with R275C/beta2Delta, 0.0835 (active) in the assay on R275C/beta4 and 0.0201 (inactive) in the assay with R275C/Slo1WT/beta2.

For `c1ccc(-c2ccc(C(c3ccccc3)n3ccnc3)cc2)cc1` (configuration not stated), the z-score in assay [12] is -0.348 (inactive); in [10] it was -1.87 (inactive) and -2.02 (inactive). Besides, the mean signal in assay [9] was 204 (inactive). In addition, the log fold change Tl+ flux was 0.00744 (inactive) with F380Y/beta1; 0.0145 (inactive) in the assay with F380Y/beta2Delta; 0.00227 (inactive) in the assay with F380Y/beta4; 0.0139 (inactive) in assay [11]; -0.0477 (inactive) with R275C; 0.164 (active) in the assay on R275C/beta1. In addition, the figures for the log fold change Tl+ flux in the assay with R275C/beta2Delta, in the assay with R275C/beta4 and with R275C/Slo1WT/beta2 were -0.336 (active), -0.0228 (inactive) and -0.0124 (inactive), respectively.

In turn, `Cc1cccc(Nc2ccccc2C(=O)O)c1C` gave an inhibition in assay [1] of 14.9%. The compound further came in with a score in assay [2] of 0.19. Also, the rescue above control in [3] was 14.6. In assay [4], the cytochrome c release ratio came to 1. In [5], this compound displayed an inhibition of aggregation of 32.9%. Besides, the glutamate uptake change in [6] was -12.3%. Also, the aggregation suppression score in [7] turned out to be 0.495. The survival in assay [8] was 12.2 (inactive). Besides, the mean signal in assay [9] was 235 (inactive). The z-score in assay [10] was 0.385 (inactive) and 1.06 (inactive). Moreover, the log fold change Tl+ flux was 0.147 (active) with F380Y/beta1; 0.111 (active) in the assay with F380Y/beta2Delta; 0.146 (active) with F380Y/beta4; 0.101 (active) in assay [11]; 0.009 (inactive) with R275C; 0.182 (active) in the assay with R275C/beta1. Also, the results for the log fold change Tl+ flux with R275C/beta2Delta, with R275C/beta4 and in the assay with R275C/Slo1WT/beta2 were 0.117 (active), 0.0837 (inactive) and 0.00462 (inactive), respectively.

Consider `CCOc1ccc2ccccc2c1C(=O)N[C@@H]1C(=O)N2[C@@H]1SC(C)(C)[C@@H]2C(=O)O`, for which the survival in assay [8] was 3.33 (inactive). In addition, in [9], the mean signal was 253 (inactive). Also, in assay [10], the z-score is 0.835 (inactive). Besides, the log fold change Tl+ flux in the assay on F380Y/beta1 was -0.0293 (inactive); in the assay with F380Y/beta2Delta, -0.0424 (inactive); with F380Y/beta4 it was -0.0322 (inactive); in assay [11], 0.0363 (inactive); in the assay with R275C, -0.00323 (inactive); in the assay with R275C/beta1 it was 0.00845 (inactive). The log fold change Tl+ flux was 0.0249 (inactive) in the assay on R275C/beta2Delta, -0.041 (inactive) with R275C/beta4 and 0.0157 (inactive) in the assay on R275C/Slo1WT/beta2.

In turn, `CC(=O)OCC[N+](C)(C)C` yielded an inhibition in [1] of 26.2%. The score in assay [2] was found to be 1.05. In assay [3], the rescue above control was 5.33. The cytochrome c release ratio in assay [4] amounted to 1.31. This compound registered an inhibition of aggregation in assay [5] of 74.9%. Moreover, the glutamate uptake change in [6] is -18.6%. In assay [7], this compound showed an aggregation suppression score of 1.22. For the same compound, in assay [9], the mean signal was 251 (inactive). Further, the z-score in [10] is 1.64 (inactive) and 0.235 (inactive). Also, the log fold change Tl+ flux is 0.000642 (inactive) with F380Y/beta1; -0.0134 (inactive) in the assay with F380Y/beta2Delta; -0.0182 (inactive) with F380Y/beta4; 0.00764 (inactive) in [11]; -0.00869 (inactive) in the assay on R275C; -0.00581 (inactive) with R275C/beta1. The log fold change Tl+ flux is -0.00325 (inactive) in the assay with R275C/beta2Delta, 0.0607 (inactive) in the assay with R275C/beta4 and 0.0039 (inactive) with R275C/Slo1WT/beta2.
